Values without a mark were called inactive. Activity calls are given as the source filed them. The call rests on the fitted dose curve; in most records, active means well fitted curve in the direction sought with a large enough effect in the repeat runs; inconclusive means weak or mixed curves; inactive means flat fitted curve, though single readings scatter. Residues, ends and D or L forms follow the SMILES beside them.
Test: qHTS assay to test for compound auto fluorescence at 590 nm (red) in HEK293 cell free culture (AID 720683)
Details: cell-free medium autofluorescence, Ex540/Em590 red; series mostly up to 46 µM; fluorescence, % of fluorescent control: at the top concentration
From the text: U.S. Tox21 Program National Center for Advancing Translational Sciences [NCATS] NIH Chemical Genomics Center [NCGC] U.S. Environmental Protection Agency [EPA] National Institutes of Environmental Health Sciences [NIEHS] National Toxicology Program [NTP] U.S. Food and Drug Administration [FDA] Tox21 Assay Overview: Compound auto fluorescence often interferes with screening of the compound library against various biological targets and signaling pathways. Some of these compounds may have fluorophoric properties. Such properties may interfere with the assay outputs resulting in false positives and/or negatives. To decrease such complications and ensure the compound activities are relevant in terms of biological response, the Tox21 10K compound library was screened for auto fluorescence. From the fluorophores used as reporter signals in our screening assays, the auto fluorescence equivalencies of compounds against three fluorophores have been evaluated: Triamterene, Fluorescein and Rose Bengal sodium for blue, green and red fluorescence, respectively. The fluorescence intensities were measured using Excitation/Emission wavelengths at 405/460nm, 485/535nm and 540/590nm for blue, green and red labels, respectively. This assay includes the red fluorescence data.
Tox21 Assay Protocol Summary: 5 uL of culture medium (DMEM containing 10% FBS) per well was dispensed into black wall/clear bottom 1536-well plates using a Multidrop Combi Dispenser (ThermoFisher Scientific, Waltham, MA). After 23 nL compound or DMSO vehicle was transferred into assay plate by a pintool work station (Kalypsys, San Diego, CA), fluorescence intensities in the assay plates were measured by an Envision (PerkinElmer, Shelton, CT) plate reader using three labels for measuring blue, green and red fluorescence at […] 460, 535 and 590nm respectively.
On the % scale 0 is the no-effect control and ±100 the full control effect.

Structure (SMILES) | fluorescence, % of fluorescent control | outcome
O=C1OC(O)C(C(Cl)Cl)=C1Cl (stereo not given) | 0.11% [at 95.7 µM] | –
CC(Cc1ccc(O)c(O)c1)C(C)Cc1ccc(O)c(O)c1 (stereo not given) | 0.486% [at 91.3 µM] | –
NCCCC(=O)O | -0.0241% | –
OCl | 0.0125% | –
NCC[C@H](O)C(=O)N[C@@H]1C[C@H](N)[C@@H](O[C@H]2O[C@H](CN)CC[C@H]2N)[C@H](O)[C@H]1O[C@H]1O[C@H](CO)[C@@H](O)[C@H](N)[C@H]1O | 0.0684% | –
O=P(O)(O)C(O)(Cn1ccnc1)P(=O)(O)O | -0.284% | –
CCCCCCCCCCCCCCCCCCNC(=O)OC1CCN(C(=O)OC[C@H](COC(=O)N(Cc2cccc[n+]2CC)C(=O)c2ccccc2OC)OC)CC1 | -0.739% | –
c1ccc(-c2ccc(C(c3ccccc3)n3ccnc3)cc2)cc1 (stereo not given) | -0.633% | –
CCCOC(=O)c1ccccc1O | -0.126% | –
O=C(O)[C@H]1CN(C/C=C/P(=O)(O)O)CCN1 | -0.657% | –
CCN(CC)CC#CCOC(=O)C(O)(c1ccccc1)C1CCCCC1 (stereo not given) | -0.767% | –
CS(=O)(=O)c1ccc([C@@H](O)[C@@H](COC(=O)CN)NC(=O)C(Cl)Cl)cc1 | 0.537% | –
O=C1c2ccccc2-c2n[nH]c3cccc1c23 | 0.727% | –
CC(C)c1ccc2sc3ccccc3c(=O)c2c1 | -0.266% [at 91.3 µM] | –
CCCCCCCC[N+](C)(C)CCCCCCCC | – | inactive
Cc1cnc(C(=O)O)c[n+]1[O-] | – | inactive
CC(C)[C@H](NC(=O)[C@H](CC(=O)O)NC(=O)[C@H](CCCCN)NC(=O)[C@@H](N)CCCN=C(N)N)C(=O)N[C@@H](Cc1ccc(O)cc1)C(=O)O (H-RKDVY-OH) | -0.0625% | –
C=C(Nc1ccc(OCC)cc1)Nc1ccc(OCC)cc1 | – | inactive
CC[C@@]1([C@@H]2O[C@@H]([C@H]3O[C@@](O)(CO)[C@H](C)C[C@@H]3C)C[C@@H]2C)CC[C@H]([C@]2(C)CC[C@]3(C[C@H](O)[C@@H](C)[C@@H]([C@@H](C)[C@@H](OC)[C@H](C)C(=O)O)O3)O2)O1 (stereo in doubt) | – | inactive
Nc1ccc(N)c([N+](=O)[O-])c1 | 0.356% [at 91.3 µM] | –

Structure (SMILES) | fluorescence, % of fluorescent control | outcome
CCCn1c(=O)[nH]c(=O)c2[nH]cnc21 | -0.204% | –
COc1cc([C@@H]2c3cc4c(cc3[C@@H](O[C@@H]3O[C@@H]5CO[C@@H](C)O[C@H]5[C@H](O)[C@H]3O)[C@H]3COC(=O)[C@H]23)OCO4)cc(OC)c1O | – | inactive
CON=C1C[C@]2(C[C@@H]3C[C@@H](C/C=C(\C)C[C@@H](C)/C=C/C=C4\CO[C@@H]5[C@H](O)C(C)=C[C@@H](C(=O)O3)[C@]45O)O2)O[C@H](/C(C)=C/C(C)C)[C@H]1C | – | inactive
CCCCCCCC1CCC(=O)O1 (stereo not given) | 0.029% [at 91.3 µM] | –
CC1CCCC(C)N1NC(=O)c1ccc(Cl)c(S(N)(=O)=O)c1 (stereo not given) | -0.177% [at 18.6 µM] | –
CC(=O)NC[C@H]1CN(c2ccc(N3CCOCC3)c(F)c2)C(=O)O1 | -0.211% | –
CCN(CC)CCNC(=O)c1ccc(NS(C)(=O)=O)cc1 | -0.171% | –
O=C(O)Cc1nn(Cc2ccc(Br)cc2F)c(=O)c2ccccc12 | -0.0431% | –
O=C(Nc1ccccc1)c1cc(Cl)ccc1O | -0.129% [at 91.3 µM] | –
NC(N)=NCCCCN=C(N)N | 0.0005% | –
O=C(CCN1CCC(c2ccccc2)C1)c1ccc2c(c1)OCCO2 (stereo not given) | -0.343% | –
CCC(C)(C)c1ccc(CC(C)CN2C[C@@H](C)O[C@@H](C)C2)cc1 (stereo not given in full) | 0.33% | –
O=C(O)c1cc(=O)c2c3nc4ccccc4oc-3cc(=O)c2[nH]1 | 0.0939% | –
C[C@H](O)CN(C)C | -0.714% | –
CN1CC[C@H](c2c(O)cc(O)c3c(=O)cc(-c4ccccc4Cl)oc23)[C@H](O)C1 | -0.171% | –
CC(C)CCC[C@@H](C)[C@H]1CC[C@H]2[C@@H]3CC=C4C[C@@H](O)CC[C@]4(C)[C@H]3CC[C@]12C | 0.0704% | –
Cc1cc(=O)c(C(=O)N[C@@H](C(=O)N[C@@H]2C(=O)N3C(C(=O)O)=C(CSc4nnnn4C)CS[C@H]23)c2ccc(O)cc2)c[nH]1 | 0.639% | –
CC12CCC(C[N+](C)(CCC[N+](C)(C)C)C1)C2(C)C (stereo not given) | 0.364% | –
CCc1ncnc2cc(OC)c(OC)cc12 | 0.104% | –
O=C(N[C@H](CO)[C@H](O)c1ccc([N+](=O)[O-])cc1)C(Cl)Cl | – | inactive
